# The supplement of paper PMC10600219
# In all, about 2,800 compounds were measured (“cell viability relative to vehicle”: median about 1.1, lowest 2% from about 0.19 on). What follows is part of a selection rich in the lowest values, with near analogues and random picks from the rest.
# Test system: NCI-H2228 parental
# Assay: cell viability relative to vehicle (fraction of vehicle); NCI-H2228 is an ALK-positive lung cancer line and DTP means drug-tolerant persister; higher = less growth inhibition
# Settings: 100 nM; treatment time 6 days
# Summary of the method: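 Values give cell viability as a fraction of vehicle-treated cells. Parental and drug-tolerant persister NCI-H2228 cells (persisters made with 1000 nM of a targeted drug for 13 days) were exposed in 384-well plates to the 3114-agent TargetMol anti-cancer compound library at 100 nM, with DMSO as vehicle. ATP was then read after 6 days by the CellTiter-Glo 3D Cell Viability Assay.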
row,SMILES,cell viability
1,COc1ccc(S(=O)(=O)Nc2ccccc2C=Cc2ccncc2)cc1,0.238
2,C[C@@H]1O[C@@H](O[C@@H]2[C@@H](O)[C@H](OCCc3ccc(O)c(O)c3)O[C@H](CO)[C@H]2OC(=O)/C=C/c2ccc(O)c(O)c2)[C@H](O)[C@H](O)[C@H]1O [Verbascoside],1.03
3,CN(C(=O)CNC(=O)/C=C/c1cccc(Cl)c1)C1CCS(=O)(=O)CC1,0.834
4,O=C(CNc1ccc2ccccc2c1)N/N=C/c1cc(Br)c(O)c(Br)c1O,1.05
5,COC(=O)C1=CO[C@@H](O[C@@H]2O[C@H](CO)[C@@H](O)[C@H](O)[C@H]2O)[C@H]2[C@@H]1[C@H](O)C[C@]2(C)OC(C)=O [8-O-Acetylshanzhiside methyl ester],0.898
6,OCC1(O)COc2cc(O)ccc2-c2cc(O)c(O)cc2C1 (centres undefined) [Protosappanin B],1.04
7,O=c1cc(-c2ccc(O)c(-c3c(O)cc(O)c4c(=O)cc(-c5ccc(O)cc5)oc34)c2)oc2cc(O)cc(O)c12 [Amentoflavone],1.08
8,C[C@H]1O[C@@H](O[C@H]2CC[C@@]3(C)[C@@H](CC[C@]4(C)[C@@H]3C=C[C@]35OC[C@@]6(CCC(C)(C)C[C@H]63)[C@@H](O)C[C@]54C)[C@]2(C)CO)[C@H](O)[C@@H](O[C@@H]2O[C@H](CO)[C@@H](O)[C@H](O)[C@H]2O)[C@H]1O [Saikosaponin A],1.11
9,C/C1=C/CC[C@H](C)C(=O)C[C@@H](C(C)C)C(=O)C1 [Curdione],1.07
10,O=C1c2c(O)ccc(O)c2C(=O)c2c(NCCNCCO)ccc(NCCNCCO)c21 [Mitoxantrone],0.132
11,NCCNc1ccc(NCCN)c2c1C(=O)c1ccncc1C2=O [Pixantrone dimaleate],0.405
12,O=C1c2cccc(O)c2C(=O)c2c(O)cccc21 [Antrapurol],1.06
13,COc1ccc(S(=O)(=O)N[C@@H](CNc2nc(C)nc(N3CCC(c4ccc5c(n4)NCCC5)CC3)c2C)C(=O)O)cc1,0.705
14,COc1ccc2c(c1)C(c1ccc(F)cc1)=C(CN1CCCC1)CO2,1.1
15,COc1cc2ncnc(Nc3ccc(O)cc3)c2cc1OC,1.02
16,CO[C@H]1C(=O)[C@]2(C)[C@@H](OC)C[C@H]3OC[C@@]3(OC(C)=O)[C@H]2[C@H](OC(=O)c2ccccc2)[C@]2(O)C[C@H](OC(=O)[C@H](O)[C@@H](NC(=O)OC(C)(C)C)c3ccccc3)C(C)=C1C2(C)C [Cabazitaxel],0.2
17,CC(=O)O[C@@]12CO[C@@H]1C[C@H](O)[C@@]1(C)C(=O)[C@H](O)C3=C(C)[C@@H](OC(=O)[C@H](O)[C@@H](NC(=O)OC(C)(C)C)c4ccccc4)C[C@@](O)([C@@H](OC(=O)c4ccccc4)[C@H]21)C3(C)C [Docetaxel trihydrate],0.154

row,SMILES,cell viability
1,CC(=O)O[C@H]1C(=O)[C@@]2(C)[C@H]([C@H](OC(=O)c3ccccc3)[C@]3(O)C[C@H](OC(=O)[C@H](O)[C@@H](NC(=O)c4ccccc4)c4ccccc4)C(C)=C1C3(C)C)[C@]1(OC(C)=O)CO[C@@H]1C[C@@H]2O [Paclitaxel],0.128
2,CC(=O)O[C@@]12CO[C@@H]1C[C@H](O)[C@@]1(C)C(=O)[C@H](O)C3=C(C)[C@@H](OC(=O)[C@H](O)[C@@H](NC(=O)OC(C)(C)C)c4ccccc4)C[C@@](O)([C@@H](OC(=O)c4ccccc4)[C@H]21)C3(C)C [Docetaxel],0.118
3,CC(C)NCC(O)COc1ccc(COCCOC(C)C)cc1 (racemic) [(±)-Bisoprolol hemifumarate],1.14
4,CC(C)(O)[C@H]1CC[C@H](Nc2ccc3ncc(-c4cccc(C(F)(F)F)c4)n3n2)CC1,0.928
5,COc1cc2c(c(OC)c1OC)-c1c(cc(OC)c(OC)c1OC)CC(C)C(C)C2 (centres undefined) [Schizandrin A],1.11
6,CC(C)c1c(-c2ccccc2)nc2c(C#N)c[nH]n2c1=O,1.1
7,COC(=O)C[C@](O)(CCCC(C)(C)O)C(=O)O[C@@H]1C(OC)=C[C@]23CCCN2CCc2cc4c(cc2[C@H]13)OCO4 [Homoharringtonine],0.162
8,COc1c2c(cc3oc(CO[C@@H]4O[C@H](CO)[C@@H](O)[C@H](O)[C@H]4O)cc(=O)c13)O[C@H](C(C)(C)O)C2 [Cimifugin beta-D-glucopyranoside],1.09
9,C=C[C@H]1[C@H](O[C@@H]2O[C@H](CO)[C@@H](O)[C@H](O)[C@H]2O)OC=C2C(=O)OCC[C@]21O [Swertiamarin],1.11
10,CCCCCCCCCCCCCCCC(=O)O [Palmitic acid],1.02
11,O=C1O[C@H]2[C@@H]3OC(=O)c4cc(O)c(O)c(O)c4-c4c(cc(O)c(O)c4O)C(=O)OC[C@H]2O[C@@H](OC(=O)c2cc(O)c(O)c(O)c2)[C@@H]3OC(=O)c2cc(O)c(O)c3c2[C@@H]2C1=CC(=O)[C@](O)(O3)C2(O)O [Geraniin],0.981
12,COc1cc(N2CCC(N3CCN(C)CC3)CC2)ccc1Nc1ncc(Cl)c(-c2c[nH]c3ccccc23)n1,0.358
13,COc1cc(C(C)C)c(Oc2cnc(N)nc2N)cc1I,1.16
14,C/C(=C\c1csc(C)n1)[C@@H]1C[C@@H]2O[C@]2(C)CCC[C@H](C)[C@H](O)[C@@H](C)C(=O)C(C)(C)[C@@H](O)CC(=O)N1 [Ixabepilone],0.119
15,C[C@H](CCC(=O)NCC(=O)O)[C@H]1CC[C@H]2[C@@H]3[C@H](O)C[C@@H]4C[C@H](O)CC[C@]4(C)[C@H]3CC[C@]12C [Glycochenodeoxycholic Acid],1.02
16,CC(=O)OC(C)C(C)C(=O)OCC12C3CC(C)(C)[C@H](O[C@@H]1C[C@]1(C)C3=CCC3C4(C)CCC(O[C@@H]5O[C@H](C(=O)O)[C@@H](O[C@H]6O[C@H](CO)[C@@H](O)[C@H](O)[C@H]6O)[C@H](O)[C@H]5O[C@@H]5OC[C@@H](O)[C@H](O)[C@H]5O)[C@](C)(CO)C4CCC31C)C2O (some centres undefined) [Sodium Aescinate],1.1
17,O=S(=O)(CCC(F)=C(F)F)c1ncc(Cl)s1 [Fluensulfone],1.07
